Test results as given in PubChem BioAssay (Tox21).
Several values for one entry are separate records, joined by “and”; a condition that tells them apart may be missing. Equal values may be shown once. Results filed as inconclusive are left out. Entries that show only a call come without a potency. Some compounds were tested as several samples or in several runs, with calls that do not always agree. Activity calls are given as the source filed them. Unless noted, calls come from the whole dose curve.

Legend:
[1] = Nuclear factor erythroid 2-related factor 2/antioxidant responsive element (Nrf2/ARE) small molecule agonists: qHTS cell viability counter screen in human keratinocytes (AID 1919968; active = well fitted curve in the direction sought with a large enough effect in the repeat runs; an effect the other way counts as inactive or inconclusive; note: nearly all actives have a fitted effect of over 55% in size; note: potency is the fitted concentration of half-maximal effect)
In short: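 HaCaT ARE reporter line, 1,500 cells/well; 5 h settle, 37 C/5% CO2; cpd in DMSO pinned; 23 h exposure; CellTiter-Fluor, 1 h; fluorescence.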

[2] = Nuclear factor erythroid 2-related factor 2/antioxidant responsive element (Nrf2/ARE) small molecule agonists: luciferase reporter gene qHTS assay in human keratinocytes (AID 1919969); note: nearly all actives have a fitted effect of over 35% in size; note: potency is the fitted concentration of half-maximal effect
[3] = target: Gonadotropin-releasing hormone receptor (Homo sapiens) (UniProt P30968); test: Human gonadotropin-releasing hormone receptor (GnRHR) small molecule agonists, calcium flux assay in GnRHR-HEK293 cells (AID 1920063); note: nearly all actives have a fitted effect of over 35% in size
Sequence of Gonadotropin-releasing hormone receptor (Homo sapiens) (P30968 whole entry, looked up): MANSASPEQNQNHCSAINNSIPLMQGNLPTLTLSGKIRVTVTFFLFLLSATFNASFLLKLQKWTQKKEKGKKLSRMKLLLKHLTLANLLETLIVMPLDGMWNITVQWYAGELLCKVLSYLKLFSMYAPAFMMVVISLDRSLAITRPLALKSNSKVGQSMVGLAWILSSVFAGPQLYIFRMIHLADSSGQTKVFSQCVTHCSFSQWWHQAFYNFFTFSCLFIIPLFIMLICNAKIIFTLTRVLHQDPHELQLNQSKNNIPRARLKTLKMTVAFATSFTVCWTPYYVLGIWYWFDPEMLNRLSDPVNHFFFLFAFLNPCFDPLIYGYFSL
In short: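 GnRHR-HEK293, 1500 cells/well, 18 h 37 C/5% CO2; Ca dye 1 h 37 C; cpd pinned (DMSO), agonist mode; kinetic FL 480/540, 3 min, 1 s reads; 15 conc, n=3.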

[4] = target: KiSS-1 receptor (Homo sapiens) (UniProt Q969F8); test: Human kisspeptin (KISS1R) small molecule agonists, calcium flux assay in KISS1R-HEK293 cells (AID 1920064; active = well fitted curve in the direction sought with a large enough effect in the repeat runs; an effect the other way counts as inactive or inconclusive)
Sequence of KiSS-1 receptor (Homo sapiens) (Q969F8 whole entry, looked up): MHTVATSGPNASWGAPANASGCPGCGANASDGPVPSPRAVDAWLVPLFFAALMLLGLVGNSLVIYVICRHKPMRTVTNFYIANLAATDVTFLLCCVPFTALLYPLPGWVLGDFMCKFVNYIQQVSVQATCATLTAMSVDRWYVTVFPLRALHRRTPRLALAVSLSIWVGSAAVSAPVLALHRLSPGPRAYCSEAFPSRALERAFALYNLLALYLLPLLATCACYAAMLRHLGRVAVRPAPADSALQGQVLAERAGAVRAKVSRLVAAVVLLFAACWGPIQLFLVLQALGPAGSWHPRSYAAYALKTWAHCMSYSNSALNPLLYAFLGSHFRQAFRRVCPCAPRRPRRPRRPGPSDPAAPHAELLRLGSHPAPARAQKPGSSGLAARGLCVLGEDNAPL
In short: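 Stable human KISS1R HEK293 line; 18 h plating, 37 C/5% CO2; calcium dye 1 h 37 C; compound pin transfer; kinetic fluorescence Ex/Em 480/540, 3 min.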

[5] = G protein-coupled receptor (GPCR) small molecule agonists, calcium flux assay: HEK293 wild type cell line counter screen (AID 1920065)
In short: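 Kinetic fluorescence at Ex/Em 480/540, recorded every second over 3 min, served as the read-out after compound addition. Each compound was tested at 15 concentrations in triplicate on cells pre-loaded with calcium dye for 1 h.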

[6] = p53 small molecule agonists, cell-based qHTS assay with human liver microsomes (AID 1963577);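 note: p53 response element beta-lactamase reporter cells with liver microsomes plus NADPH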
In short: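 p53RE-bla cells; 5 h settle, 37 C/5% CO2; cpd + HLM 0.5 mg/mL + NADPH 0.5 mg/mL (final); 16 h 37 C; LiveBLAzer 2 h RT dark; fluorescence readout.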

[7] = p53 small molecule agonists, cell-based qHTS assay with human liver microsomes: qHTS cell viability counter screen (AID 1963579); note: nearly all actives have a fitted effect of over 45% in size
In short: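 Luminescent CellTiter-Glo read-out, 30 min at room temperature, gauged cytotoxicity in p53RE-bla cells exposed 16 h at 37 C to DMSO-dissolved compounds with metabolic activation by human liver microsomes and NADPH, each 0.5 mg/mL final.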

[8] = p53 small molecule agonists, cell-based qHTS assay: qHTS cell viability counter screen (AID 1963581); note: nearly all actives have a fitted effect of over 45% in size; note: potency is the fitted concentration of half-maximal effect
In short: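 HCT-116 p53RE-bla cells, 4,000/well, plated 5 h before compound pin transfer; 16 h at 37 C; bla substrate 2 h RT; then CellTiter-Glo, 30 min RT, luminescence.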

[9] = target: 5-hydroxytryptamine receptor 2A (Homo sapiens) (UniProt P28223); test: 5-hydroxytryptamine receptor 2A (HTR2A) small molecule antagonists, cell-based qHTS assay (AID 1963586); note: nearly all actives have a fitted effect of over 45% in size; note: potency is the fitted concentration of half-maximal effect
Sequence of 5-hydroxytryptamine receptor 2A (Homo sapiens) (P28223 whole entry, looked up): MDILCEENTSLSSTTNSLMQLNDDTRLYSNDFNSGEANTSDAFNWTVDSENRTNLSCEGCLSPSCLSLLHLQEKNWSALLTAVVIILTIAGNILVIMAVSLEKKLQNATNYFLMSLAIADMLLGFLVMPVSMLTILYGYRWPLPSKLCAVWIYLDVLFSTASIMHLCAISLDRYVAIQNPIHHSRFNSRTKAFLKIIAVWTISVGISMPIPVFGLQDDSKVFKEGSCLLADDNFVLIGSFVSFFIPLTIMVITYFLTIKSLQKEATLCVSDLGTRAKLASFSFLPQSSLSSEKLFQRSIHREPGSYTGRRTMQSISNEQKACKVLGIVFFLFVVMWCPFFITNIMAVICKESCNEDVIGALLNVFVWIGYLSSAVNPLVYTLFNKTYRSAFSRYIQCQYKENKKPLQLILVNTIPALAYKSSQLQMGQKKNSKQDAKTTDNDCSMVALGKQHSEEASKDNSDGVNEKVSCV
In short: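 Antagonist-mode intracellular calcium assay: DOI (4 nM) added after 5 min compound pre-incubation at room temperature to dye-loaded HTR2A-CHO cells. Fluorescence followed for 3 min, sampled every second.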

[10] = target: 5-hydroxytryptamine receptor 2A (Homo sapiens) (UniProt P28223); test: 5-hydroxytryptamine receptor 2A (HTR2A) small molecule agonists, cell-based qHTS assay (AID 1963587); note: nearly all actives have a fitted effect of over 30% in size
In short: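 CHO cells stably expressing human HTR2A, plated 18 h, loaded with calcium dye 1 h at 37 C. Agonist mode: compounds added and intracellular calcium fluorescence recorded kinetically for 2 min at 1 sec intervals.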

[11] = target: Muscarinic acetylcholine receptor M1 (Homo sapiens) (UniProt P11229); test: Cholinergic receptor muscarinic 1 (CHRM1) small molecule antagonists, cell-based qHTS assay (AID 1963588); note: nearly all actives have a fitted effect of over 40% in size
Sequence of Muscarinic acetylcholine receptor M1 (Homo sapiens) (P11229 whole entry, looked up): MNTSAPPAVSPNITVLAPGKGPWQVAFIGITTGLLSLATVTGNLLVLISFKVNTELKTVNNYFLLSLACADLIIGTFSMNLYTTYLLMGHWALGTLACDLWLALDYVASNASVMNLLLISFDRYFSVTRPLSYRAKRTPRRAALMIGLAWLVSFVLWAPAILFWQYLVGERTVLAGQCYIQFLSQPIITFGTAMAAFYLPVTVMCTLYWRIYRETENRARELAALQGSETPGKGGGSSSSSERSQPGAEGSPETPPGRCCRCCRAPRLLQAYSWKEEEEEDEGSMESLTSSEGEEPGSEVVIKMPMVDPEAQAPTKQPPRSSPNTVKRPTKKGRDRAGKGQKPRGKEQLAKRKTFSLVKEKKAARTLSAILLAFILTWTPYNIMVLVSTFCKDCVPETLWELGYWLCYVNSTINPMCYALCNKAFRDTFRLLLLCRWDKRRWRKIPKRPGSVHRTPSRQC
In short: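 CHRM1-CHO calcium-flux assay, antagonist mode. Cells were seeded 18 h, dye-loaded 1 h at 37 C and given compound for 5 min at RT, then acetylcholine was added at 50nM. FDSS fluorescence was read 3 min; 15 concentrations, three runs.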

[12] = target: Muscarinic acetylcholine receptor M1 (Homo sapiens) (UniProt P11229); test: Cholinergic receptor muscarinic 1 (CHRM1) small molecule agonists, cell-based qHTS assay (AID 1963589); note: nearly all actives have a fitted effect of over 35% in size
In short: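 Human M1 in stable CHO line; 18 h plating, 1 h dye load 37 C; cpd added (agonist mode); Ca2+ fluorescence kinetic read, 1 s intervals; 15 conc, 3 runs.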

[13] = cAMP Responsive Elements (CRE) small molecule agonists, cell-based qHTS assay (AID 1963590)
In short: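 HEK 293T CRE-bla, 2,000 cells/well, 18 h preincubation 37 C/5% CO2; cpds (DMSO) pinned, 3 h; LiveBLAzer B/G FRET substrate, 2 h RT.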

[14] = target: Beta-2 adrenergic receptor (Homo sapiens) (UniProt P07550); test: Adrenergic beta2 receptor (ADRB2) small molecule antagonists, cell-based qHTS assay (AID 1963592); note: series mostly up to about 92 µM; nearly all actives have a fitted effect of over 50% in size
Sequence of Beta-2 adrenergic receptor (Homo sapiens) (P07550 whole entry, looked up): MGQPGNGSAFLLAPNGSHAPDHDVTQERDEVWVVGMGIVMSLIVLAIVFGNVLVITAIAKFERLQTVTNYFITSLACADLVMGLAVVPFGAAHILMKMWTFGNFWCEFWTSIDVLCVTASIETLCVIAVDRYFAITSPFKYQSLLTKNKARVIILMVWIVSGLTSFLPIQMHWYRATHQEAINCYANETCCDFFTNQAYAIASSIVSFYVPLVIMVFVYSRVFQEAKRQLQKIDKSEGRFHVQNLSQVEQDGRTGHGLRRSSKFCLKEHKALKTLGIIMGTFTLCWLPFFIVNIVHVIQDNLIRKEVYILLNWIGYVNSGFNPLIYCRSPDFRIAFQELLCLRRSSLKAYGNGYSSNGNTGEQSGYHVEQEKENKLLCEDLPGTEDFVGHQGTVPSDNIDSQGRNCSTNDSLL
In short: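 Cells (CHO, stable ADRB2 overexpression) incubated 18-20hr at 37C; compounds added from DMSO; agonist mix (1nM isoproterenol, 100uM IBMX, 25uM Ro-20-1724) added; 0.5hr RT; d2-cAMP and anti-cAMP-cryptate added; 1hr RT; 665/615 nm read.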

[15] = target: Beta-2 adrenergic receptor (Homo sapiens) (UniProt P07550); test: Adrenergic beta2 receptor (ADRB2) small molecule agonists, cell-based qHTS assay (AID 1963593);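 note: CHO cells stably overexpressing human ADRB2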
In short: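 CHO cells stably over-expressing ADRB2 were plated overnight at 37C, then dosed with compounds plus a stimulation mix containing 100uM IBMX and 25uM Ro-20-1724 for 0.5hr at room temperature. cAMP was measured by HTRF competition, 1hr.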

[16] = target: D(2) dopamine receptor (Homo sapiens) (UniProt P14416); test: Dopamine D2 receptor (DRD2) small molecule antagonists, cell-based qHTS assay (AID 1963595; active = well fitted inhibition curve with a large enough effect in the signal ratio in the repeat runs, with a control signal flat; the % refers to the signal ratio)
Sequence of D(2) dopamine receptor (Homo sapiens) (P14416 whole entry, looked up): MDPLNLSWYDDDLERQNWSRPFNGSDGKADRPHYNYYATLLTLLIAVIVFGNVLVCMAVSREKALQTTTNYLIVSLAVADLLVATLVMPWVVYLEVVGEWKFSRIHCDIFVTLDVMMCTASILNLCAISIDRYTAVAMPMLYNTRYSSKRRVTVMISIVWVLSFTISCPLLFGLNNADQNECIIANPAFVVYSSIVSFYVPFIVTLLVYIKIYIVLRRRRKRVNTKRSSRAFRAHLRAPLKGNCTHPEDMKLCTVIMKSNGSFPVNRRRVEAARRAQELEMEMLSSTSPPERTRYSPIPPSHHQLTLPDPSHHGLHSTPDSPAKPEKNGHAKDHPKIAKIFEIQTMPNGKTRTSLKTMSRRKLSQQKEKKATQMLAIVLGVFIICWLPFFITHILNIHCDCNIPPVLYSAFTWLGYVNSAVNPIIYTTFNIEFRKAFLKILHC
In short: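 Cells were plated and grown for 24 h at 37 °C. Ro20-1724 (0.1 mM final) went in first, then compound for 10 min. NKH477 (200 nM) with quinpirole (12 nM) followed for 30 min at RT, then HTRF detection reagents for 1 h.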

[17] = p53 small molecule agonists, cell-based qHTS assay with rat liver microsomes: qHTS cell viability counter screen (AID 1963580); note: nearly all actives have a fitted effect of over 45% in size
In short: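 p53RE-bla HCT-116 cells were exposed 16 h at 37 C to compounds with rat liver microsomes (0.5 mg/mL) and NADPH (0.5 mg/mL). Viability was measured in the same wells as ATP content by CellTiter-Glo luminescence.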

[18] = p53 small molecule agonists, cell-based qHTS assay (AID 1963582; active = well fitted activation curve with a large enough effect in the signal ratio in the repeat runs, not every such curve was filed as active; the % refers to the signal ratio)
In short: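 Reporter line: p53RE-bla. Pre-incubation 5 h, 37 C, 5% CO2; compound (DMSO, pin tool) 16 h, 37 C; B/G FRET substrate 2 h RT; fluorescence intensity read.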

[19] = cAMP Responsive Elements (CRE) small molecule antagonists, cell-based qHTS assay (AID 1963591; active = well fitted inhibition curve with a large enough effect in the signal ratio in the repeat runs, not every such curve was filed as active; the % refers to the signal ratio)
In short: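 Beta-lactamase reporter read by FRET substrate (LiveBLAzer B/G) after 2 h at room temperature. CRE-bla HEK293T cells had received compound plus 0.25 uM (final) NKH477 for 3 h at 37 °C.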

[20] = target: D(2) dopamine receptor (Homo sapiens) (UniProt P14416); test: Dopamine D2 receptor (DRD2) small molecule agonists, cell-based qHTS assay (AID 1963594); note: nearly all actives have a fitted effect of over 35% in size
In short: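 HEK293 cells stably expressing human DRD2, pre-treated with PDE inhibitor Ro20-1724 (0.1 mM final) and compound 10 min at room temperature, then stimulated with NKH477 (200nM […]) for 30 min. cAMP read by HTRF (665/620 nm).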

| Structure (SMILES) | Potency [1] | Potency [2] | Potency [3] | Potency [4] | Potency [5] | Potency [6] | Potency [7] | Potency [8] | Potency [9] | Potency [10] | Potency [11] | Potency [12] | Potency [13] | Potency [14] | Potency [15] | Potency [16] | Potency [17] | Potency [18] | Potency [19] | Potency [20] |
| --- | --- | --- | --- | --- | --- | --- | --- | --- | --- | --- | --- | --- | --- | --- | --- | --- | --- | --- | --- | --- |
| CC(=O)Nc1ccc(CC(=O)O)cc1 | inactive | inactive | inactive | inactive | inactive | inactive | inactive | inactive | inactive and 410 nM (active) | inactive | inactive | inactive | inactive | inactive | inactive | inactive |  |  |  |  |
| CC(C)CCCCCCCOC(=O)CCCCC(=O)OCCCCCCCC(C)C | inactive | inactive | inactive | inactive | inactive | inactive |  | inactive | inactive | inactive | inactive | inactive | inactive | inactive |  | inactive | inactive | inactive | inactive | inactive |
| CC(=O)CC/C=C(\C)CCC=C(C)C | inactive | inactive | inactive | inactive | inactive | inactive | inactive | inactive | inactive | inactive | inactive | inactive | inactive | inactive | inactive | inactive | inactive | inactive | inactive | inactive |
| CC(=O)C1=C(C)[C@@H]2C[C@@]3(C1)[C@H](C)CC[C@H]3C2(C)C | inactive | inactive | inactive | inactive | inactive | inactive | inactive | inactive | inactive | inactive | inactive | inactive | inactive | inactive | inactive | inactive | inactive | inactive | inactive | inactive |
| O=C(Nc1ccccc1SSc1ccccc1NC(=O)c1ccccc1)c1ccccc1 | 6.14 µM (active) and 6.11 µM (active) | 4.88 µM (active) and 6.11 µM (active) | inactive | inactive | inactive | inactive | inactive | inactive |  | inactive | inactive | inactive |  | inactive | inactive | inactive | inactive | inactive |  | inactive |
| Clc1cc(Cl)c(Cl)cc1Cl | inactive | inactive | inactive | inactive | inactive | inactive | inactive | inactive and 16.2 µM (active) | inactive | inactive | inactive | inactive | inactive | inactive | inactive | inactive | inactive |  | inactive | inactive |
| C[C@](N)(Cc1ccc(O)c(O)c1)C(=O)O | inactive | inactive | inactive | inactive | inactive | inactive | inactive | inactive |  |  |  |  | inactive | inactive |  | inactive | inactive | inactive | inactive | inactive |
